In PubChem BioAssay (NCI):
About 83,000 compounds went through this panel and 20% of them were active in at least one assay; those are over-represented in the sample as a whole.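 For each line, cells grew in 96-well plates with the test compound present at a single concentration for 48 hours.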 Values without a mark were called inactive. The source made the active and inactive calls. The calls were made as follows: active = growth percent below 10; inactive = the rest.

Key:
Experiment in all cases: NCI-60 one-dose screen, 48 h (100 = growth as untreated, 0 = no growth, -100 = all killed)
NCI-H226 lung = details: 10 µM unless noted
NCI-H322M lung = details: 10 µM unless noted
HOP-92 NSCLC = details: 10 µM unless noted
A549/ATCC NSCLC = details: 10 µM unless noted
HT29 colon = details: 10 µM unless noted
EKVX NSCLC = details: 10 µM unless noted
UO-31 renal = details: 10 µM unless noted
TK-10 renal = details: 10 µM unless noted
ACHN renal = details: 10 µM unless noted
CAKI-1 renal = details: 10 µM unless noted
MOLT-4 leukemia = details: 10 µM
RPMI-8226 leukemia = details: 10 µM unless noted
OVCAR-3 ovarian = details: 10 µM unless noted
HS 578T breast = details: 10 µM unless noted
HOP-62 NSCLC = details: 10 µM unless noted
NCI-H522 lung = details: 10 µM unless noted
COLO 205 colon = details: 10 µM
UACC-62 melanoma = details: 10 µM unless noted
T-47D breast = details: 10 µM unless noted

Row | Structure (SMILES) | growth (NCI-H226 lung) | growth (NCI-H322M lung) | growth (HOP-92 NSCLC) | growth (A549/ATCC NSCLC) | growth (HT29 colon) | growth (EKVX NSCLC) | growth (UO-31 renal) | growth (TK-10 renal) | growth (ACHN renal) | growth (CAKI-1 renal) | growth (MOLT-4 leukemia) | growth (RPMI-8226 leukemia) | growth (OVCAR-3 ovarian) | growth (HS 578T breast) | growth (HOP-62 NSCLC) | growth (NCI-H522 lung) | growth (COLO 205 colon) | growth (UACC-62 melanoma) | growth (T-47D breast)
1 | Nc1ccc(N)c2c1Oc1ccccc1O2 | 84.5% | 97.2% | 74.8% | 107% | 110% | 92.1% | 134% | 131% | 94.7% | 84.3% | 81.6% | 81% | 99% | 75.2% | – | – | – | – | –
2 | COc1ccc2c(c1)NC1=C(C(=O)OC1)C2c1cc(OC)c(OC)c(OC)c1 (centres undefined) | 49.6% | – | 5.87% (active) | 15.6% | 1.35% (active) | 53.8% | 47.2% | – | 31.1% | 25.4% | 5.82% (active) | 12.6% | -41.9% (active) | 31% | 44.2% | -26.2% (active) | -48.5% (active) | 44.7% | 25.1%
3 | C#CC1(O)CCC2(C)C(CCC3C4CCC(=O)C4(C)CCC32)C1 (centres undefined) | 86.4% | – | 86.1% | 92% | – | 89.3% | – | 91.7% | 97.8% | – | – | 83.7% | 109% | 94.3% | 94.3% | 86.9% | 106% | 88.7% | 96.1%
4 | CN=C(NN)NN | 109% | 114% | – | 96.2% | 106% | 97% | 90.8% | 125% | 108% | 88.9% | 102% | 91.6% | 102% | 102% | – | 107% | 129% | – | 106%
5 | COc1cc(C2CC(=O)Nc3nc(N)[se]c32)cc(OC)c1OC (centres undefined) | 103% | – | 138% | 45.7% | 89.5% | 90% | 99.9% | – | 103% | 113% | 82.7% | 101% | 101% | 81.9% | 70.9% | 107% | 107% | 117% | 74.5%
6 | O=S(=O)(c1ccc(Cl)cc1)C(Cl)(Cl)Cl | 60.8% | 75.2% | – | 56.6% | – | 40.6% | 9.42% (active) | 50.6% | 26.1% | -6.81% (active) | 16.2% | 18% | -15.6% (active) | 55.8% | – | 11% | – | 46.6% | 11.4%
7 | COC(=O)C[Se]C(=O)c1ccccc1OC(C)=O | 56.3% | 77.5% | 93.3% | 33.7% | – | 31.4% | 35.7% | 93.1% | 72% | 87.8% | – | 96% | 84.5% | 66.1% | – | – | 46.7% | – | –
8 | Nc1c(Br)cc([N+](=O)[O-])cc1[N+](=O)[O-] | 92.9% | – | 120% | – | 103% | 93.6% | – | 114% | 125% | – | 97.2% | 105% | – | 106% | 117% | 105% | 116% | – | 107%
9 | CC(C)(O)/C=C/C(=O)[C@](C)(O)[C@H]1[C@H](O)C[C@@]2(C)[C@@H]3CC=C4[C@@H](C=C(O)C(=O)C4(C)C)[C@]3(C)C(=O)C[C@]12C | -33.9% (active) | -20.1% (active) | – | 0.767% (active) | -31.1% (active) | -10.9% (active) | -54.6% (active) | -54.9% (active) | -29.9% (active) | -57.2% (active) | -15.1% (active) | -53.8% (active) | -28.9% (active) | -17.4% (active) | – | -74.7% (active) | -52.3% (active) | -29.9% (active) | -15.3% (active)
10 | O=C(CCF)c1ccc(O)cc1 | 105% | 101% | 100% | 101% | – | 99.3% | 87% | 106% | – | – | 100% | 97.5% | 109% | – | – | 87.6% | 105% | 106% | 102%
11 | Cc1ccc(N)cc1[As]=[As]c1cc(N)ccc1C (centres undefined) | -93.2% (active) | 50.3% | – | 69.8% | -84.6% (active) | – | -99.7% (active) | – | -91.6% (active) | -91.2% (active) | -29.9% (active) | -40.2% (active) | -92.6% (active) | – | – | -88.2% (active) | -69.3% (active) | -90.4% (active) | -41.9% (active)
12 | CCCCCN(CCCCC)CC(O)c1ccc(C)c(Cl)c1 (centres undefined) | 84.4% | 102% | – | 92.7% | 79% | 95.2% | 88.3% | 98.5% | 92.7% | 98.2% | 110% | 91.8% | – | 102% | – | 83.5% | 91.3% | 90.5% | 91.2%
13 | O=C(O)CC(Br)C(=O)CBr (centres undefined) | 91.9% | 100% | – | 99.9% | – | – | 86.1% | – | 99% | 95.8% | 103% | 103% | – | 104% | – | – | 109% | 102% | 103%
14 | O=C(CF)N(O)c1ccc(/C=C/c2ccccc2)cc1 | -22.9% (active) | 71.4% | – | 36.4% | – | 98.5% | 36.2% | – | 13.9% | 11.9% | 34.9% | – | 23.9% | 99% | – | 60.6% | – | 23.4% | 26%
15 | CNC(=O)Oc1cc(C(C)C)ccc1Sc1ccc(C(C)C)cc1OC(=O)NC | 83.2% | – | 89% | 64.2% | 97.6% | 69.1% | 65.7% | 84.7% | – | 67% | 26.8% | 51.2% | 69.2% | 67.7% | 75.9% | 75.7% | 112% | 47.2% | 77.7%
16 | NS(=O)(=O)c1nc[nH]c1[N+](=O)[O-] | 99.4% | 110% | 68.1% | – | 93.1% | 117% | 84.7% | 99.5% | 96.9% | 97.7% | 102% | 101% | – | 112% | – | 109% | – | 102% | 99.8%
17 | NC(=O)SCC(=O)Nc1ccc([As](=O)(O)O)cc1 | 111% | 123% | – | 85.9% | 93.7% | 111% | 93.8% | 105% | 100% | 109% | 86.1% | 84% | 103% | 82.3% | – | -9.01% (active) | 75.6% | 97.3% | 112%
18 | c1ccc(-c2ccc3ccccc3[o+]2)cc1 | 85.4% | – | 83.2% | – | 89.1% | 87.1% | – | 139% | 91.6% | – | 79% | 86.4% | – | 94.1% | 96.2% | 81.2% | 111% | 73.1% | 75.6%
19 | C=CCC1(CC)C(=O)NC(=S)NC1=O | 104% | – | 80.6% | 102% | 98% | 105% | 83.7% | 111% | 101% | 96.8% | 93.2% | 103% | 105% | 102% | 97.9% | 93.5% | 97.3% | 101% | 100%
20 | CC(=O)[O][Hg][CH2]C1(C)COC(C)([CH2][Hg][O]C(C)=O)CO1 (centres undefined) | 86.7% | – | – | – | – | 57.9% | -39.3% (active) | – | 63.1% | -100% (active) | – | 26% | -100% (active) | 84.3% | 120% | -58.9% (active) | -77.4% (active) | 95.8% | 4.43% (active)
21 | CC(C)(C)N(Cc1ccccc1)N=O | 91.7% | 101% | – | 93.9% | – | – | 96.7% | 102% | – | 92.9% | – | 99.2% | 118% | 109% | – | 90.3% | – | – | –
